The values below come from PubChem BioAssay (NCI).

Compounds without any hit were thinned out: in the full panel of roughly 83,000, 20% have a hit.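 Treatment: one concentration, 48 hours, 96-well format. Scoring: percent growth, with anything below 10 considered active.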 Values without a mark were called inactive. Activity calls are given as the source filed them.

Among the test systems are SR leukemia; RPMI-8226 leukemia; OVCAR-8 ovarian; OVCAR-5 ovarian; OVCAR-4 ovarian; SK-OV-3 ovarian; IGROV1 ovarian; OVCAR-3 ovarian; HS 578T breast; NCI/ADR-RES ovarian; T-47D breast; BT-549 breast; MDA-MB-435 melanoma; SW-620 colon; MCF7 breast; HCT-116 colon; HCC-2998 colon; KM12 colon.
Common to all, as to test: NCI-60 one-dose screen, 48 h (100 = growth as untreated, 0 = no growth, -100 = all killed)
Conditions in all cases: 10 µM unless noted

`Cc1nc(-c2ccccc2O)ccc1C(=O)N=Nc1c(O)[nH]c2ccc(Br)cc12`: the growth was 101% in the test on SR leukemia; 87.9% in the test with RPMI-8226 leukemia; 97.9% in the test on OVCAR-8 ovarian; 101% with OVCAR-5 ovarian; 102% with OVCAR-4 ovarian; 97.7% with SK-OV-3 ovarian. In addition, the growth is 89.7% with IGROV1 ovarian; 103% in the test with OVCAR-3 ovarian; 91.6% in the test with HS 578T breast; 99.6% in the test on NCI/ADR-RES ovarian; 88.9% with T-47D breast; 102% with BT-549 breast. Further, the growth was 102% with MDA-MB-435 melanoma; 95.9% with SW-620 colon; 91% in the test on MCF7 breast; 99.1% with HCT-116 colon; 123% with HCC-2998 colon; 98.3% in the test with KM12 colon.

As for `O=C(Nc1ccc(F)c(F)c1)c1cc(-c2ccc(F)cc2F)ccc1O`, the growth with SR leukemia is 32.8%; in the test with RPMI-8226 leukemia, -11.4% (active); in the test on OVCAR-8 ovarian, 9.13% (active); in the test on OVCAR-5 ovarian it was 12.1%; with OVCAR-4 ovarian, 10%; in the test on SK-OV-3 ovarian, 6.7% (active). Besides, the growth is 14.9% in the test on IGROV1 ovarian; 7.32% (active) with OVCAR-3 ovarian; -0.443% (active) in the test on HS 578T breast; 2.02% (active) with NCI/ADR-RES ovarian; 3.6% (active) in the test with T-47D breast; -1.22% (active) with BT-549 breast. For the same compound, the growth in the test on MDA-MB-435 melanoma is 1.2% (active); in the test on SW-620 colon it was 12.3%; in the test with MCF7 breast, 0.642% (active); with HCT-116 colon, 6.45% (active); in the test on HCC-2998 colon it was 15.5%; in the test on KM12 colon it was 0.724% (active).

On to `Cc1ccc(-n2c(/C=C3\C(=O)Nc4ccccc43)ccc2CO)cc1`, for which the growth was 46.6% in the test with SR leukemia; 69.4% with RPMI-8226 leukemia; 94.3% in the test with OVCAR-8 ovarian; 104% in the test on OVCAR-5 ovarian; 90.1% in the test with OVCAR-4 ovarian; 86.8% in the test on SK-OV-3 ovarian. Also, the growth in the test with IGROV1 ovarian was 75%; in the test with OVCAR-3 ovarian, 65.4%; in the test on HS 578T breast, 87.3%; in the test with NCI/ADR-RES ovarian, 55.7%; in the test with T-47D breast, 77.4%; in the test on BT-549 breast, 66.6%. Moreover, the growth with MDA-MB-435 melanoma was -10.3% (active); in the test on SW-620 colon it was 43.3%; with MCF7 breast it was 34.5%; in the test with HCT-116 colon, 52.8%; in the test on HCC-2998 colon, 95.7%; in the test on KM12 colon, 18.8%.

Turning to `C=CC(=O)N1CCC=C(c2cc3c(N[C@H](C)c4ccccc4)ncnc3[nH]2)C1`, the growth in the test on SR leukemia is 32.9%; with RPMI-8226 leukemia it was 41.8%; in the test with OVCAR-8 ovarian, 66.4%; with OVCAR-5 ovarian, 49.8%; in the test on OVCAR-4 ovarian, 45.4%; in the test on SK-OV-3 ovarian it was -6.72% (active). Further, the growth with IGROV1 ovarian is 14.5%; in the test with OVCAR-3 ovarian it was 56.2%; in the test with HS 578T breast, 69%; in the test with NCI/ADR-RES ovarian it was 73.7%; in the test with T-47D breast, 29.7%; with BT-549 breast, 89.8%. Also, the growth in the test on MDA-MB-435 melanoma was 74.5%; in the test on SW-620 colon it was 91.7%; in the test with MCF7 breast, 49.5%; with HCT-116 colon, 71.8%; with HCC-2998 colon, 93.8%; with KM12 colon it was 90.5%.

As to `NC(N)=Nc1ccc(Oc2cccc(NC(N)=Nc3ccc(Br)cc3)c2)cn1`, the growth with SR leukemia was 34.5%; in the test on RPMI-8226 leukemia, 51.4%; with OVCAR-8 ovarian it was 68.1%; in the test with OVCAR-5 ovarian, 66.7%; with OVCAR-4 ovarian it was 71%; with SK-OV-3 ovarian, 73.6%. Also, the growth with IGROV1 ovarian is 37.9%; in the test with OVCAR-3 ovarian, 64.9%; with HS 578T breast it was 44.2%; in the test with NCI/ADR-RES ovarian, 100%; with T-47D breast, 37.8%; with BT-549 breast, 99.2%. Further, the growth with MDA-MB-435 melanoma is 72.7%; in the test on SW-620 colon it was 76%; in the test with MCF7 breast, 10.8%; with HCT-116 colon it was 69.2%; in the test on HCC-2998 colon, 79.3%; in the test with KM12 colon, 66.5%.

For `CC/C(=C/c1cc(OC)ccc1O)c1ccc2cc(OC)ccc2[o+]1`, the growth is 18.3% with SR leukemia; 79.4% in the test on RPMI-8226 leukemia; 87.1% with OVCAR-8 ovarian; 82.8% with OVCAR-5 ovarian; 89.8% in the test on OVCAR-4 ovarian; 60.2% in the test on SK-OV-3 ovarian. Also, the growth with IGROV1 ovarian is 55.1%; in the test on OVCAR-3 ovarian, 20.7%; in the test with HS 578T breast it was 63.4%; with NCI/ADR-RES ovarian, 33.5%; with T-47D breast, 52.9%; in the test with BT-549 breast it was 51.5%. Further, the growth was -28.3% (active) in the test with MDA-MB-435 melanoma; 33.2% in the test with SW-620 colon; 16.6% in the test on MCF7 breast; 26.8% in the test with HCT-116 colon; 81.8% in the test on HCC-2998 colon; 46.1% in the test with KM12 colon.

Turning to `O=C1[C@H]2Cc3c([nH]c4ccccc34)[C@@H](c3ccc(Cl)cc3)N2C(=O)CN1C1CCN(Cc2ccccc2)CC1`, the growth in the test on SR leukemia is 10.4%; in the test on RPMI-8226 leukemia, 17%; in the test on OVCAR-8 ovarian, 72.7%; in the test with OVCAR-5 ovarian, 74.8%; in the test with OVCAR-4 ovarian, 49.1%; with SK-OV-3 ovarian, 79.7%. The growth with IGROV1 ovarian was 33.5%; in the test on OVCAR-3 ovarian, 47.7%; with HS 578T breast, 68.1%; in the test on NCI/ADR-RES ovarian, 51.3%; in the test with T-47D breast, 55.9%; with BT-549 breast, 83.9%. The growth was 43.8% in the test on MDA-MB-435 melanoma; 62.5% with SW-620 colon; 12.6% with MCF7 breast; 33% in the test with HCT-116 colon; 40.3% in the test on HCC-2998 colon; 47.7% in the test on KM12 colon.

As to `CC(C)(C)c1ccc(C(=O)Nc2nc3ccc(O)cc3s2)cc1`, the growth in the test with SR leukemia was 24.7%; in the test with RPMI-8226 leukemia, 22.1%; in the test on OVCAR-8 ovarian, 30.6%; in the test on OVCAR-5 ovarian, 69.6%; in the test on OVCAR-4 ovarian it was 46.3%; in the test with SK-OV-3 ovarian, 78.6%. The growth with IGROV1 ovarian is 47.7%; in the test on OVCAR-3 ovarian, 57.6%; with HS 578T breast, 77.3%; with NCI/ADR-RES ovarian, 40.9%; in the test with T-47D breast it was 28.5%; in the test on BT-549 breast it was 62.9%. Further, the growth is 34.3% with MDA-MB-435 melanoma; 14.2% in the test on SW-620 colon; 15.8% in the test with MCF7 breast; 45.6% with HCT-116 colon; 14.7% with HCC-2998 colon; 14% in the test on KM12 colon.
